The record followed here is PubChem BioAssay (EPA / NIEHS).

Values joined by “and” are separate entries in the source; they are usually repeats but may differ in a detail not shown here. Equal values may be shown once. Records with an inconclusive call do not appear. Active and inactive are the calls of the source. Rule for the calls: active = hit-call score of the fitted dose curve at least 0.9, where 1 is the maximum; inconclusive = response in the unintended direction; inactive = score below 0.9.

The experiment deals with THRB (gene 7068) (UniProt P10828). As to the kind of experiment: TOX21_TRB_BLA_Antagonist_Followup_ratio: Tox21 Thyroid Hormone Receptor beta Antagonism Beta-lactamase (BLA) Follow-Up Assay, Ratio (AID 2283958). From the text: The GeneBLAzer TRb-UAS-bla HEK293T assay kit for human TRb (ThermoFisherScientific Catalog No. K1684) was used as a secondary assay for specificity (TRb-bla).This assay contained the ligand-binding domain (LBD) of the human TRb fused to the DNA-binding domain of GAL4 stably integrated in the GeneBLAzer UAS-bla HEK293Tcell line. The reporter gene, b-lactamase, is under the transcriptional control of a UAS that binds the GAL4 DNA-binding domain. A cell viability assay was run in parallel for these cells as well using the CellTiter-Glo viability assay kit.TOX21_TRB_BLA_Antagonist_Followup_ratio is an assay readout measuring reporter gene via receptor activity and designed using inducible reporter (beta lactamase induction) detected with GAL4 b-lactamase reporter gene. The signal is derived from the ratio of cleaved (ch2) to uncleaved (ch1) reporter gene substrate used as the measure of target activity.Data from the assay component TOX21_TRB_BLA_Antagonist_Followup_ratio was analyzed into 1 assay endpoint. This assay endpoint, TOX21_TRB_BLA_Antagonist_Followup_ratio, was analyzed in the positive analysis fitting direction relative to DMSO as the negative control and baseline of activity. Using a type of inducible reporter, loss-of-signal activity can be used to understand changes in the reporter gene as they relate to the gene THRB. Furthermore, this assay endpoint can be referred to as a primary readout, because this assay has produced multiple assay endpoints and this ratio serves a reporter gene function to understand target activity. To generalize the intended target to other relatable targets, this assay endpoint is annotated to the nuclear receptor intended target family, where the subfamily is non-steroidal.
Sequence of THRB (gene 7068) (P10828 whole entry, looked up, the tested form may be a part): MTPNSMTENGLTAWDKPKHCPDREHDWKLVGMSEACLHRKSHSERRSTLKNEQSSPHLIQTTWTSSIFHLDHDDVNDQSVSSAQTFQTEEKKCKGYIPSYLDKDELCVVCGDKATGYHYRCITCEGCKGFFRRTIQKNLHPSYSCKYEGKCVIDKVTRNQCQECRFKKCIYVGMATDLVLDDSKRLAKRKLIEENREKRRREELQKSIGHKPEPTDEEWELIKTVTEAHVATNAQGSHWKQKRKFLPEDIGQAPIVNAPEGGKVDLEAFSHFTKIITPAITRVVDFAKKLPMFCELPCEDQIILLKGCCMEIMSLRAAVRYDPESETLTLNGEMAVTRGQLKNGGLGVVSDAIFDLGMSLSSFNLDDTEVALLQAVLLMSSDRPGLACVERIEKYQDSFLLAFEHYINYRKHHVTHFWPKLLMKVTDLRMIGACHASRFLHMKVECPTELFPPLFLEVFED
Cell Media Required: Growth (90% DMEM/F-12, 10% Fetal Bovine Calf Serum, 100U/ml Penicillin, 100 ug/ml Streptomycin), Assay (10ng/mL sodium selenite, 10 ug/mL humanapo-transferrin, 10 uM ethanolamine, 10 ug/mL insulin, 500 ug/mL bovine serum albumin (BSA))Assay Protocol: TRb-bla cells were dispensed at 3,000 cells/well in 5 uL of the assay medium containing phenol red-free DMEM with 2% charcoal-stripped FBS in 1,536-well black-wall/clear-bottom plates using an FRD. After 5-h incubation at 37C/5% CO2 for cell attachment to the well bottom, 23nL of follow-up compounds dissolved in DMSO, 11 concentrations in triplicate, and the positive control (T3; agonist format) were transferred to the assay plates using a Pintool station. The assay plates were incubated at 37C/5% CO2 for 18h. One microliter LiveBLAzer FRET-B/G CCF4-AM substrate was added to each well using an FRD. After 2-h incubation at room temperature, the fluorescence intensity was measured using an Envision plate reader. Data were expressed as the ratio of 460:530nm. The cytotoxicity of the compounds was measured in the same plates by adding 4 uL of CellTiter-Glo reagent to each well and incubating the plates at room temperature for 30 min. The luminescence intensity was measured using a ViewLux plate reader.For the luciferase reporter gene assay, 5 uL/well (agonist format) and 4 uL/well (antagonist format) ONE-Glo reagent (Promega Corporation) was added using an FRD and after 30-min incubation at room temperature, the luminescence intensity was measured using a ViewLux plate reader. Data were expressed as relative fluorescence units (cell viability assay) and relative luminescence units (luciferase reporter assay).
For `CCCOc1ccc2nc(NC(=O)OC)sc2c1`, the outcome was inactive.

`C[C@@H]1C[C@H]2[C@@H]3CCC4=CC(=O)C=C[C@]4(C)[C@@]3(Cl)[C@@H](O)C[C@]2(C)[C@@]1(OC(=O)c1ccco1)C(=O)CCl`: the outcome was inactive.

Turning to `Cc1cc(Nc2ccccc2C(=O)O)ccc1Cl`, the AC50 was 51.5 µM (active).

Consider `CC[C@@]1(O)C[C@@H]2CN(CCc3c([nH]c4ccccc34)[C@@](C(=O)OC)(c3cc4c(cc3OC)N(C)[C@H]3[C@@](O)(C(=O)OC)[C@H](OC(C)=O)[C@]5(CC)C=CCN6CC[C@]43[C@@H]65)C2)C1`, for which the AC50 is 0.0734 µM (active).

Regarding `CC(C(=O)O)c1ccc(N2Cc3ccccc3C2=O)cc1` (stereo not given), the result was inactive.

As to `CC(C)N=C(N)/N=C(\N)Nc1ccc(Cl)cc1`, the outcome was inactive.

Regarding `Cc1oc(C)c(C(=O)Nc2ccccc2)c1C`, the result was inactive.

Take `COc1ccc(/C=C/C(=O)Nc2ccccc2C(=O)O)cc1OC`: the outcome was inactive.

For `Cc1nc2ccccc2n1Cc1ccc(Cl)cc1`, the result was inactive.

`O=C(CCCCCCC(=O)Nc1ccccc1)NO`: the result was inactive.

For `Oc1c(I)cc(I)c2cccnc12`, the outcome was inactive.

As for `CC1(C)N=C(N)N=C(N)N1c1ccc(Cl)cc1`, the result was inactive.

`CCCCCOc1ccc(C2SC(=O)NC2=O)cc1OCC` (stereo not given): the AC50 is 1.76 µM (active).

As to `O=C1C(=O)c2ncccc2-c2cccnc21`, the result was inactive.

For `CCc1cc(Cl)c(OC)c(C(=O)NC[C@@H]2CCCN2CC)c1O`, the outcome was inactive.

As for `Cc1nc(-c2ccc(OCC(C)C)c(C#N)c2)sc1C(=O)O`, the result was inactive.

For the molecule `CC(C)=CCC1=C(O)c2ccccc2C(=O)C1=O`, the result was inactive.

Take `NC(N)=NCc1cccc(I)c1`: the result was inactive.

For the molecule `CC(=O)Nc1ccn(C2COC(COC(=O)c3ccccc3)O2)c(=O)n1` (stereo not given), the outcome was inactive.

Take `COc1ccc2nc(NC(=O)Nc3ccccc3)sc2c1`: the outcome was inactive.

As for `CC(C)n1c(/C=C/[C@@H](O)C[C@@H](O)CC(=O)O)c(-c2ccc(F)cc2)c2ccccc21`, the result was inactive.

`O=C(O)c1cccc(-c2noc(-c3ccccc3F)n2)c1`: the outcome was inactive.

For the molecule `CCC[C@@]1(CCc2ccccc2)CC(O)=C([C@H](CC)c2cccc(NS(=O)(=O)c3ccc(C(F)(F)F)cn3)c2)C(=O)O1`, the outcome was inactive.

Consider `COC(=O)Nc1nc2ccc(Sc3ccccc3)cc2[nH]1`, for which the AC50 is 0.868 µM (active).

For the molecule `Nc1ccc2cc3ccc(N)cc3nc2c1`, the AC50 is 32.4 µM (active) and 28.8 µM (active).

For the molecule `Cc1c(Nc2ncccc2C(=O)O)cccc1C(F)(F)F`, the outcome was inactive.

In the case of `CO[C@H]1C[C@@H]2CC[C@@H](C)[C@@](O)(O2)C(=O)C(=O)N2CCCC[C@H]2C(=O)O[C@H]([C@H](C)C[C@@H]2CC[C@@H](OCCO)[C@H](OC)C2)CC(=O)[C@H](C)/C=C(\C)[C@@H](O)[C@@H](OC)C(=O)[C@H](C)C[C@H](C)\C=C/C=C/C=C/1C`, the result was inactive.

On to `COc1cc([C@@H]2c3cc4c(cc3[C@H](O)[C@H]3COC(=O)[C@H]23)OCO4)cc(OC)c1OC`, for which the AC50 was 0.0273 µM (active).

`CCCC(=O)O[C@]1(C(=O)CCl)[C@@H](C)C[C@H]2[C@@H]3CCC4=CC(=O)C=C[C@]4(C)[C@@]3(F)C(=O)C[C@@]21C`: the result was inactive.

Take `O=[Se](O)O`: the AC50 is 1.64 µM (active).

On to `O=C(CCCCCCCCC#CI)Oc1ccccc1`, for which the outcome was inactive.

Regarding `O=c1[nH]c(=O)n([C@H]2C[C@H](O)[C@@H](CO)O2)cc1F`, the result was inactive.

With `C[n+]1c2cc(N)ccc2cc2ccc(N)cc21` (tested in a mixture with another compound), the AC50 was 36 µM (active).

For `CO[C@H](C(=O)[C@@H](O)[C@@H](C)O)C1Cc2cc3cc(O[C@H]4C[C@@H](O[C@H]5C[C@@H](O)[C@H](O)[C@@H](C)O5)[C@@H](O)[C@@H](C)O4)c(C)c(O)c3c(O)c2C(=O)[C@H]1O[C@H]1C[C@@H](O[C@H]2C[C@@H](O[C@H]3C[C@](C)(O)[C@H](O)[C@@H](C)O3)[C@H](O)[C@@H](C)O2)[C@H](O)[C@@H](C)O1` (stereo not given in full), the AC50 is 4.01 µM (active).

Regarding `C#CCC(Cc1cnc2nc(N)nc(N)c2n1)c1ccc(C(=O)N[C@@H](CCC(=O)O)C(=O)O)cc1` (stereo not given in full), the outcome was inactive.

By AC50 is commonly meant the midpoint of the concentration-response curve, whichever way the signal moves.
